Measurements as given in PubChem BioAssay (NCI).
Compounds without any hit were thinned out: in the full panel of roughly 83,000, 20% have a hit.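 Activity criterion: percent growth below 10, measured after cells in 96-well plates were exposed to a single compound concentration for 48 hours.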 Values without a mark were called inactive. Active and inactive are the calls of the source.

Test system: A549/ATCC NSCLC
Assay: NCI-60 one-dose screen, 48 h (100 = growth as untreated, 0 = no growth, -100 = all killed)
Conditions: 10 µM
Procedure: Growth inhibition of the A549/ATCC human Non-Small Cell Lung tumor cell line is measured as a screen for anti-cancer activity. Cells are grown in 96 well plates and exposed to the test compound for 48 hours. Compounds are tested at a single concentration, which is 10^-5 M for most compounds. The reported endpoint is percent growth (GI% or GIPRCNT), where numbers from 0 - 100% represent growth inhibition, and numbers from -100% - 0 represent cell death. For example, a value of 40 represents 60% growth inhibition. A value of 0 means no net growth occurred over the course of the experiment. A value of -40 indicates 40% of cells at the beginning of the experiment died by the end of the experiment. A value of -100 means all cells are dead at the end of the experiment.
NCI-60 Human Tumor Cell Lines Screen was performed using the standard one-dose NCI protocol, which is described in more detail at https://dtp.cancer.gov/discovery_development/nci-60/default.htm.
Compounds with GIPRCNT values below 10 were considered active. Activity score was based on GIPRCNT using the following formula: […]
Score is 0 for GIPRCNT values of 100 or above, 50 for GIPRCNT values of 0, and 100 for GIPRCNT values of -100.

Compound | growth
COc1ccc(-c2nn(-c3cccc(Cl)c3)cc2-c2c(C#N)c(=O)n3[nH]c(-c4ccccc4)nc3c2C#N)cc1 | 98.9%
O=C1CSC(=S)N1/N=C/c1ccc(Cl)s1 | 103%
Cc1noc(C)c1CSc1ccccc1C(=O)N1CCN(c2cccc(C(F)(F)F)c2)CC1 | 73.7%
C(=N\Nc1ncnc2sc3c(c12)CCNC3)/c1cccc2ccccc12 | 67.6%
CC1C(=NC(=O)c2cnccn2)C(C)C(c2ccc(Cl)cc2)NC1c1ccncc1 (stereo not given) | 92.9%
CCCCN(CCCC)C(=O)[C@H](CC)[C@@H]1CC[C@@H](C)[C@@H]([C@H](C)[C@@H](O)[C@@H](C)C(=O)[C@H](CC)C2O[C@]3(C=C[C@@H](O)[C@]4(CC[C@@](C)([C@H]5CC[C@](O)(CC)[C@H](C)O5)O4)O3)[C@H](C)C[C@@H]2C)O1 (stereo not given in full) | 9.11% (active)
O=C1c2ccccc2-c2c1c1cccnc1c(=O)n2C[C@H](O)CO | 31.9%
COc1ccc(C2CC(c3cccs3)=NN2c2ccc(S(N)(=O)=O)cc2)cc1 (stereo not given) | 75.8%
COc1cc2cc(Oc3ccc(NC(=O)c4cc(C(F)(F)F)cc(C(F)(F)F)c4)cc3)c(C)nc2cc1OC | 30.7%
O[C@@H]1CO[C@H]2[C@@H]1OC[C@@H]2O | 96.9%
COc1cc(/C=C/c2cc(/C=C/c3ccc(O)c(OC)c3)n(C(=O)Nc3ccc(C)cc3)n2)ccc1O | 4.71% (active)
CC(=O)Nc1ccc(CC[C@H]2CCC/C=C/[C@@H]3C[C@H](O)C[C@H]3[C@H](O)/C=C/C(=O)O2)cc1 | 11.9%
NS(=O)(=O)Oc1ccc(-c2ccc3sccc3c2)cc1 | 98.3%
CCCN(CCC)C(=O)[C@H](CC)[C@@H]1CC[C@@H](C)[C@@H]([C@H](C)[C@@H](O)[C@@H](C)C(=O)[C@H](CC)C2O[C@]3(C=C[C@@H](O)[C@]4(CC[C@@](C)([C@H]5CC[C@](O)(CC)[C@H](C)O5)O4)O3)[C@H](C)C[C@@H]2C)O1 (stereo not given in full) | 16.6%
Cc1ccc(NCCN(C)CC(C)O)c2c(=O)c3ccccc3sc12 (stereo not given) | 21.6%
CC(=O)N[C@H](C(=O)N[C@@H](CCCNC(=N)N)C(=O)N[C@@H](CCCCN)C(=O)N[C@@H](CCCNC(=N)N)C(=O)N[C@]1(C)CCCCCC/C=C\CCC[C@@](C)(C(=O)N[C@@H](CCCNC(=N)N)C(=O)N[C@@H](CCC(=O)O)C(=O)N[C@@H](CC(C)C)C(=O)N[C@H](C(=O)N[C@@H](CCC(=O)O)C(N)=O)C(C)C)NC(=O)[C@H](CCC(N)=O)NC(=O)[C@H](CC(C)C)NC(=O)[C@H](CC(C)C)NC(=O)[C@H](CCCNC(=N)N)NC(=O)[C@H](CCCNC(=N)N)NC(=O)[C@H](CC(C)C)NC1=O)C(C)C | 12.4%
Nc1ccc(/C=N/Nc2ccnc3c(O)cccc23)c2cccnc12 | 42.6%
Cc1cn(-c2cccc(NC(=O)c3ccc(C)c(Nc4nccc(-c5cccnc5)n4)c3)c2)cn1 | 10.7%
COc1cc(-c2nc3ccccc3o2)cc(CN2CCCCC2)c1O | 34%
CC(=O)COc1ccc(Cl)cc1Cl | 107%

Compound | growth
Cc1cc(SC#N)cc(C(C)(C)C)c1O | 81.9%
O=C(CSc1nnc(-c2cccnc2SCc2ccccc2)o1)Nc1nc(Cl)cc(Cl)n1 | 104%
Fc1ccc2[nH]cc(-c3nc(-c4ccsc4)cs3)c2c1 | 80%
CC(C)(C)c1ccc(S(=O)(=O)Oc2ccc(NC(=O)C3CCCCC3)cc2)cc1 | 41.5%
COC(=O)c1cc2oc(/C=C3/SC(=S)N(N)C3=O)cc2n1Cc1ccccc1 | 53.4%
COc1cc(-c2nn(-c3cccc(NC(=O)NCCNC(=O)c4ccccc4)c3)cc2-c2ccncc2)ccc1Cl | 24.2%
O=C(NCCCNS(=O)(=O)c1ccc(Cl)cc1)Nc1ccc(-n2cc(-c3ccncc3)c(-c3ccc(Cl)c(O)c3)n2)cc1 | 28.4%
C[C@@H](O)[C@H]1C(=O)N2C(C(=O)O)=C(SC3CN[C@H](C(=O)N(C)C)C3)[C@H](C)[C@H]12 (stereo not given in full) | 96.6%
COc1ccccc1N1CCCSC1=Nc1ccccc1 | 99.2%
CC(C)CCN(CCC(C)C)CC(=O)Nc1ccc(S(=O)(=O)c2ccc(NC(=O)CN(CCC(C)C)CCC(C)C)cc2)cc1 | 53.7%
CCOC(=O)c1cc(C(=O)c2cc(OC)cc(OC)c2)n2ncc3ccccc3c12 | 17.9%
O=C(Nc1ccc(F)cc1)c1cc2ccccc2cc1O | 75.8%
COc1ccc2c(c1)C(=O)/C(=C/c1ncc([N+](=O)[O-])n1C)O2 | -27.8% (active)
CC1OC2CC(=O)OC2C2=C1C(=O)c1c(O)c3c(c(O)c1C2=O)C1CC(O)C3(O)C(C)O1 (stereo not given) | 2.66% (active)
CN(C)c1ncnc2c1nnn2C1OC(CO)C(O)C1O (stereo not given) | 36.3%
COc1ccc(-c2nn(-c3cccc(Cl)c3)cc2-c2c(C#N)c(N)n(N)c(=O)c2C#N)cc1 | 66.2%
C[C@]12CC[C@@H]3c4ccc(OS(=O)(=O)O)cc4CC[C@H]3[C@@H]1CC[C@@H]2NS(=O)(=O)c1ccc(-c2ccccc2)cc1 | 36.3%
CCN(CC)CCCC(C)N=C(C1=C(C(=NC(C)CCCN(CC)CC)c2cccc(OC)c2)C(=O)NC1=O)c1cccc(OC)c1 (stereo not given) | -81.7% (active)
CN(C)CCOc1ccccc1NC1=C(Cl)C(=O)C(Nc2ccccc2OCCN(C)C)=C(Cl)C1=O | 84.7%
COc1cc(C(=O)/C=C/c2c[nH]c3ccccc23)cc(OC)c1OC | 17.7%
